According to PubChem BioAssay (Tox21):
Records with an inconclusive call do not appear. The source made the active and inactive calls. Calls come from the whole dose curve.

target: Thyrotropin receptor (Homo sapiens) (UniProt P16473); test: qHTS assay to identify small molecule agonists of the thyroid stimulating hormone receptor (TSHR) signaling pathway (AID 1224843); conditions: TSHR-HEK293 cells, cAMP HTRF, agonist mode, 30 min; series mostly up to 92.4 µM; note: nearly all actives have a fitted effect of over 45% in size
Source text: National Center for Advancing Translational Sciences [NCATS]
NIH Chemical Genomics Center [NCGC]
U.S. Environmental Protection Agency [EPA]
National Institutes of Environmental Health Sciences [NIEHS]
National Toxicology Program [NTP]
U.S. Food and Drug Administration [FDA]
TSHR is the receptor for thyrotropin (thyroid stimulating hormone or TSH), a member of the glycoprotein hormone family. TSH is released by the anterior pituitary gland and is the main regulator of thyroid gland growth and development. Upon binding circulating thyrotropin, a G-protein signal cascade activates adenylyl cyclase and […] cAMP concentration is increased. cAMP is a key second messenger involved extensively in cellular signal transduction pathways associated with the majority of G-protein coupled receptors (GPCRs). The activation of these GPCRs by neurotransmitters, lipids, nucleotides, peptides and hormones results in the activation or the inhibition of plasma membrane-bound adenylate cyclase through heterotrimeric G-proteins. A cell-based TSHR assay was used to screen the Tox21 10K library for compounds that can modulate TSHR in agonist mode.
Tox21 Assay Protocol Summary:
TSHR-Hek293 cells were dispensed at 800 cells/4uL/well in 1536-well white plates using a Multidrop dispenser. […] The plates were incubated at room temperature for 30 min. 2.5 ul/well of cAMP-d2 and 2.5ul/well of anti-cAMP-cryptate was added respectively into the assay plates using a Flying Reagent Dispenser. After 1 hr incubation at room temperature, the fluorescence intensity in the plates was measured using an Envision plate reader. Each test compound was measured at 15 concentrations and in triplicates.
% is set by controls: 0 for no effect and ±100 for the full control effect.

Chain of Thyrotropin receptor (Homo sapiens) (P16473 whole entry, looked up): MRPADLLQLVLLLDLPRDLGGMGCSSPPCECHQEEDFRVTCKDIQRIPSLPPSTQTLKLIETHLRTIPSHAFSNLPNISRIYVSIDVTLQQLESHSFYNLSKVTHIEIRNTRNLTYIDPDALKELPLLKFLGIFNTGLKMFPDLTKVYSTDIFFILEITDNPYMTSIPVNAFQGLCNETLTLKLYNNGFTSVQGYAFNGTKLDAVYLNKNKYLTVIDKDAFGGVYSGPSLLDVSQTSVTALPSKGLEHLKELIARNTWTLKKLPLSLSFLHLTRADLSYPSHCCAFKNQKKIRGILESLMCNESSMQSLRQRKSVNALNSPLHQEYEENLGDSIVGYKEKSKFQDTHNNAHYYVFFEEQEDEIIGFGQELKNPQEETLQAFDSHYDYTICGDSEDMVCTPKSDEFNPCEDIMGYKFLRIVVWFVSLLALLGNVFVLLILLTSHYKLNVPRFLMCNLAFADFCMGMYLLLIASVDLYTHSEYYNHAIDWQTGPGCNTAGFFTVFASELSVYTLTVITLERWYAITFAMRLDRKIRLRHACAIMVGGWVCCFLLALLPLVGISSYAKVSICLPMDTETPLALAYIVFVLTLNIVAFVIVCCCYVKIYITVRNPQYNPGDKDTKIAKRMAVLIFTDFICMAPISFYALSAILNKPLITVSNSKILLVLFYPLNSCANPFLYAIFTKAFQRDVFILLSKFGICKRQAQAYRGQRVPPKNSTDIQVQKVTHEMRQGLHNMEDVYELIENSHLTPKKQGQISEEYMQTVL

Row | SMILES | outcome | activation
1 | CCC(C)OC(C)CC (stereo not given) | inactive | 
2 | Cn1c(=O)c2c(ncn2CCO)n(C)c1=O | inactive | 
3 | C=CCCCCCCCC | inactive | 
4 | O=C(O)CSCC(=O)NC1CCSC1=O (stereo not given) | inactive | 
5 | C=CCCCCCCCCC(=O)OCCCC | inactive | 
6 | CC(=O)CC(=O)Nc1ccc(C)cc1C | inactive | 
7 | CC(=O)OC1CCCCC1C(C)(C)C (stereo not given) | inactive | 
8 | CC(=O)OC(C)=O | inactive | 
9 | COc1nc(N)nc2nc[nH]c12 | inactive | 
10 | CCCCOCCOC(=O)COc1ccc(Cl)cc1Cl | inactive | 
11 | ONc1ccccc1 | inactive | 
12 | CCO[Si](CC)(OCC)OCC | inactive | 
13 | CCO | inactive | 
14 | O=C1OCCO1 | inactive | 
15 | CC(C)(CO)C(O)C(=O)NCCCO (stereo not given) | inactive | 
16 | CCCCCC(C)O (stereo not given) | inactive | 
17 | COC(=O)CCCCC(=O)O | inactive | 
18 | CCCCCCC1(C)CCC(=O)O1 (stereo not given) | inactive | 
19 | CCCC(CC)c1ccccc1 (stereo not given) | inactive | 
20 | CC1(C)Cc2cccc(N)c2O1 | inactive | 

Row | SMILES | outcome | activation
21 | N[C@@H](CSCCCO)C(=O)O |  | 0.239% [at 19 µM] (inactive)
22 | O=C(O)c1cc2ccccc2nc1C(=O)O | inactive | 
23 | C/C(CC(C)C)=N\O | inactive | 
24 | COC(=O)c1cc(Cl)cc(Cl)c1 | inactive | 
25 | CC1=C(O)C(=O)C(C)O1 (stereo not given) | inactive | 
26 | Cc1ccc(C(=O)O)cc1[N+](=O)[O-] | inactive | 
27 | CC(C)=CCC[C@@](C)(O)[C@H]1CC=C(C)CC1 | inactive | 
28 | CCCCCCCCCOC(=O)CCCCC(=O)OCCCCCCC | inactive | 
29 | CN(C)CCOC(=O)C(c1ccccc1)C1(O)CCCC1 (stereo not given) | inactive | 
30 | CCCCCCCCCCCCCCC(=O)NC(CO)CCCCCCCCCCCCCC (stereo not given) | inactive | 
31 | CCCCCCCCCCCCCCCCCC#N | inactive | 
32 | Cc1cccc(Cl)c1 | inactive | 
33 | Nc1nc(-c2ccccc2)c(Br)c(=O)[nH]1 | inactive | 
34 | N[C@@H](Cc1ccc(O)cc1)C(=O)O |  | 8.55% [at 8.39 µM] (inactive)
35 | COc1cc2c(cc1OC)C(=O)C(CC1CCN(Cc3ccccc3)CC1)C2 (stereo not given) | inactive | 
36 | CC(=O)O[C@@H]1CC2CCC1(C)C2(C)C (stereo not given in full) | inactive | 
37 | O=C1c2ccccc2C(=O)c2cc(Cl)ccc21 |  | -6.72% [at 8.39 µM] (inactive)
38 | O=C[O][Al]([O]C=O)[O]C=O | inactive | 
39 | CCOCCOCC | inactive | 
40 | COc1cc(OC)nc(O[C@H](C(=O)O)C(OC)(c2ccccc2)c2ccccc2)n1 | inactive | 
